# Measurements taken from the supplement of paper PMC6555819.
# Legend:
# Assay in all cases: PBM binding z-score (relative to random genomic background probes); higher = stronger binding; sequences stand for … in GC…GCGATTGACAGCGTAGAATGAAGG
# [1] = test system: PPARg:RXRa DBDmut IVT, anti-RXR (DBD mutation: RXRa K156A/R161A, NR concentration 270 nM, RXRa partner concentration 90 nM)
# Method in brief: (§1)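 Ligand-free nuclear receptor dimers were applied to custom Agilent 4×180K protein-binding microarrays whose double-stranded probes carried direct-repeat seeds, single-nucleotide variants, half-site ablations and random human genomic background sequences in 34-nt variable regions. Incubation lasted 1 h. Binding z-scores were computed against the random background probes from regression-normalized fluorescence.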
# [2] = test system: PPARg:RXRa IVT, anti-PPARg (NR concentration 270 nM, RXRa partner concentration 90 nM)
# Method in brief: as §1
# [3] = test system: PPARg DBDmut:RXRa IVT, anti-PPARg (DBD mutation: PPARg1 K132A/R137A, NR concentration 270 nM, RXRa partner concentration 90 nM)
# Method in brief: as §1
# [4] = test system: PPARg DBDmut IVT, anti-PPARg (DBD mutation: PPARg1 K132A/R137A, NR concentration 270 nM)
# Method in brief: as §1
# [5] = test system: PPARg homodimer (NR concentration 180 nM)
# Method in brief: as §1
# [6] = test system: PXR:RXRa (NR concentration 270 nM, RXRa partner concentration 90 nM)
# Method in brief: as §1
# [7] = test system: PXR homodimer (NR concentration 270 nM)
# Method in brief: as §1
# [8] = test system: RARa:RXR (NR concentration 270 nM, RXRa partner concentration 90 nM)
# Method in brief: as §1
# [9] = test system: RARa homodimer (NR concentration 270 nM)
# Method in brief: as §1
# [10] = test system: RARb:RXRa (NR concentration 270 nM, RXRa partner concentration 90 nM)
# Method in brief: as §1
Sequence,PBM binding z-score [1],PBM binding z-score [2],PBM binding z-score [3],PBM binding z-score [4],PBM binding z-score [5],PBM binding z-score [6],PBM binding z-score [7],PBM binding z-score [8],PBM binding z-score [9],PBM binding z-score [10]
AGTCATAGTTCAGGACGAGGTAACGTAAAGCACG,-0.922,0.674,0.901,0.714,0.947,1.13,0.0157,1.31,0.185,2.59
ACTATTAGTTGACATAGGGCAACCGATACGACGC,0.444,0.742,1.27,1.22,0.811,0.547,0.504,0.635,0.879,1.19
ATATCTAGGTTAAGGGTCATTCAGGTTGGTTCGC,7.59,8.2,6.43,4.16,4.9,5.61,3.45,5.91,3.76,3.98
GCGACTGGGGCATCAGCAGGTTACCGTAACTTAA,3.92,3.16,-0.711,-1.13,0.0663,-0.0573,-0.613,0.398,-0.334,0.841
GGACCGAGGGCAAAGTTGATAGCATCTGTCGACG,0.973,1.67,-0.427,-0.551,0.198,1.04,-0.387,1.26,-0.439,2.4
GTTAGCAGGCCATTTGGGTCACTCAATGACGGGC,2.37,2.61,-0.276,-0.494,-0.0267,0.566,0.185,0.925,-0.249,1.52
TCTTGTAGATCAAAGGTTAACAAAGCCGAAGCCT,2.15,4.38,1.04,0.514,1.03,2.26,0.125,3.03,1.01,2.09
ACTAGCAGGCCAAGTTTGGGTCACACAAACAAAG,0.756,1.65,0.166,-0.339,0.789,1.07,-0.0733,1.95,-0.318,1.91
CCGACTGGGGCAAGGTTACCATAACGCACAGCCA,3.29,3.67,-0.449,-0.891,0.674,0.267,-0.266,0.99,0.394,1.75
CGACAAAGTTCAAGGTAACGTAACAGAAAGCAGC,0.277,1.76,0.591,0.507,2.08,3.81,2.44,3.27,1.06,4.89
AACTCTAGGTAAAGTTCAGTGAAAGATCGATAGA,2.44,2.21,0.224,0.266,0.953,1.71,1.53,1.14,0.544,2.73
CAAACTAGATCAAGAGGTCAAAGTCCGCTTCCCG,2.78,3.67,0.521,0.139,2.25,5.07,1.99,5.22,1.44,4.06
CGTCCAAGGTCAGCTGGTCAGTGAAAGCGACGTG,2.4,2.17,0.5,-0.832,2.63,2.67,-0.135,3.24,1.47,4.79
CAAACTAGGTCAAGAGGTCAACGTCCGCTTCCCG,8.45,8.58,3.13,2.14,8.6,6.18,1.76,7.72,4.74,5.47
ATCGAAAGGACGAGGTGAGTATAGAGAAAGGGAA,0.186,0.649,0.713,0.658,0.139,-0.25,0.286,0.04,0.504,1.31
ACTATTAGTTGACTTTGGGCAACCGATACGACGC,-0.00927,0.141,1.83,1.67,0.55,0.0456,0.199,0.481,0.975,0.454
TCGGGTAGGTTAGGGGCATTCAGAATGGCGTCGA,1.55,1.36,0.266,0.468,1.38,1.67,1.27,1.32,0.423,1.74
ATCTGTAGGTAAAGTTCAGTGAAAGATCGATAGA,1.48,2.2,1.04,0.902,1.06,1.41,1.84,0.99,0.559,2.53
CGAAATAGGTCAAGGACAGTGAATCTCCGCACGC,7.8,7.31,2.5,0.573,3.31,2.69,0.113,3.82,1.59,4.51
ATATGCAGGTTAGCTGGGGTCATTCAGACTAGGC,2.79,2.76,0.943,1.03,1.18,6.31,2.68,5.26,0.349,3.15
GCGACTGGGGCATGAGCAGGTTACCATAACTTAA,3.82,3.4,-0.58,-0.475,0.287,0.134,-0.328,0.416,-0.578,0.781
CCTACTGGGCCAAAAAGGTCATGGATGCCGATAA,3.31,4.16,0.474,-0.298,4.05,4.81,0.732,5.53,1.87,4.27
AGAATGAGGTTACCAAAGATCAGGGAAACGCTTG,3.53,3.38,1.26,1.04,1.16,1.38,0.241,2.16,-0.326,2.03
ATCTCTAGGTCACCAAGTTCAGTGAATGCCGAAC,7.23,7.06,2.4,2.04,3.74,5.68,11.1,3.92,2.64,4.82
